# In PubChem BioAssay AID1508602 (The Scripps Research Institute Molecular Screening Center, 2020):
# Screen size: about 650,000 compounds; about 6,800 (1%) were called active. The entries come from a sample that favours actives as a whole. Unmarked numbers belong to inactive results. Cut-off read from the data, not from the text of the source: active = activation above about 4.9%; inactive = the rest.
# Biological target: G-protein coupled receptor 151 (Homo sapiens) (UniProt Q8TDV0)
# Assay: activates the human receptor GPR151, primary screen, cell-based, PathHunter beta-arrestin, luminescence (AID 1508602);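 note: 0% = median of compound wells and 100% = cells with positive control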
# Settings: PathHunter beta-arrestin GPR151 cells, at 11.2 µM, active compounds read high
# G-protein coupled receptor 151 (Homo sapiens), sequence (Q8TDV0 whole entry, looked up): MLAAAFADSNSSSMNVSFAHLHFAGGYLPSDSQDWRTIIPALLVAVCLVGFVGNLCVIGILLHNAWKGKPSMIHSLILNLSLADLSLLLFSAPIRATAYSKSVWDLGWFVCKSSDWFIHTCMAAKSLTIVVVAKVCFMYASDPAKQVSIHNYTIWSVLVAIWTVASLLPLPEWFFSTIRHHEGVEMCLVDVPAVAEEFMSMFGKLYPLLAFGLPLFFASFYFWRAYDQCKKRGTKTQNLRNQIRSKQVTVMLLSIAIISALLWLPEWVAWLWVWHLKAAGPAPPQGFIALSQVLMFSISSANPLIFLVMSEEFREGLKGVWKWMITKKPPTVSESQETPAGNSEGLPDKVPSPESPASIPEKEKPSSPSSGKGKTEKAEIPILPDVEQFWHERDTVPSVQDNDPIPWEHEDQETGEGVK
row,Compound,activation
1,CC(C)(C)c1cnnn1-c1ccc(C(=O)/C=C\c2ccco2)cc1,0.0135%
2,O=C(NCCOc1ccccc1)c1cnc(Nc2cccnc2)s1,0.0811%
3,Cc1ccc(S(=O)(=O)NCc2csc(-c3ccccc3)n2)cc1,4.76%
4,CC(C)(C)C1(O)CC(=O)C(=O)NN1c1ccccc1 (stereo not drawn),-0.103%
5,CCOC(=O)c1sc(NC(=O)C(C)Sc2nnc(CNC(=O)c3ccc(OC)cc3)n2Cc2ccccc2)c(C(=O)OCC)c1C (stereo not drawn),-1.72%
6,O=C(N/N=C\c1ccccc1Cl)c1ccccn1,-5.29%
7,O=C(CCN(Cc1ccc(Cl)cc1)S(=O)(=O)c1ccc(Br)cc1)NO,0.218%
8,COc1ccc(-c2noc(N3CCCC(C(=O)NCCCN4CCC(C)CC4)C3)n2)cc1 (stereo not drawn),-1.28%
9,CCc1nc(N2CCC(C(=O)O)CC2)c2oc3ccccc3c2n1,-2.33%
10,CC(C)(C)c1ccc(C(=S)NCCCn2ccnc2)cc1,1.31%
11,CC(C)NS(=O)(=O)c1ccc(OCC(=O)NC2CCCCCC2)cc1,-1.64%
12,Cn1c2ccccc2c2nnc(SCCCCC(=O)Nc3cccc4ccccc34)nc21,-1.31%
13,CC(=O)c1cccc(-c2nc(NCCOc3ccccc3)c3ncn(-c4ccccc4)c3n2)c1,0.401%
14,COC(=O)C1=CN(Cc2ccc(OC)cc2)C=C(C(=O)OC)C1c1ccc(O)c(OC)c1,1.75%
15,C/C=C/C=C/C(=O)N1C(=O)C(=O)c2ccccc21,-4.81%
16,CC(=O)c1cccc(-c2cccc(C(=O)Nc3ccc(N4CCOCC4)cc3)c2)c1,-0.102%
17,COC(=O)c1c(NC(=O)Nc2ccc(Cl)c(Cl)c2)sc2c1CCCC2,8.57% (active)
18,CC(C)CNc1nc2c(c(=O)[nH]c(=O)n2C)n1CC(C)O (stereo not drawn),5.96% (active)
19,Cc1ccc([N+](=O)[O-])cc1NC(=O)CC12CC3CC(CC(C3)C1)C2,2.69%
20,CC(C)(C)OC(=O)N1CCC[C@H](Cn2cc(C(=O)O)nn2)C1,6.74% (active)
21,CC(C)CC(=O)NC(=S)Nc1ccc(F)cc1F,2.41%
22,CCOC(=O)C1=C(CC)OC(N)=C(C#N)C1c1ccc(C(F)(F)F)cc1 (stereo not drawn),5.43% (active)
23,COc1cccc2c1OCC(CN1CCN(C3CCCCC3)C(CCO)C1)=C2 (stereo not drawn),2.61%
24,O=C(COc1ccc([N+](=O)[O-])cc1)Nc1ccc2oc(-c3cccc(F)c3)nc2c1,6.49% (active)

row,Compound,activation
1,O=S(=O)(NCc1csc(-c2cccnc2)n1)c1ccc2ccccc2c1,5.9% (active)
2,CCOC(=O)CSc1nc2sc(C(=O)OCC)c(C)c2c(=O)n1Cc1ccccc1,2.6%
3,CC(C)c1ccc(NC(=O)/C=C/c2ccccc2Cl)cc1,1.13%
4,O=C(CCc1nnc(Cc2cccc(C(F)(F)F)c2)o1)N1CCSCC1,-0.806%
5,CCOc1ccc(/C=C2N=C(/C=C\c3cccc([N+](=O)[O-])c3)OC/2=O)cc1,-1.22%
6,CC(C)CC(=O)N1CCc2ccccc2C1,-1.1%
7,CCCSc1nnc2c(n1)OC(c1cccc(Br)c1)Nc1ccccc1-2 (stereo not drawn),-0.594%
8,CCCCC(=O)Nc1ccc(C(=O)N2CCN(c3ccccc3F)CC2)cc1,1.25%
9,Cn1c(=O)cc(OCC(=O)NCCN2CCOCC2)c2ccccc21,-0.103%
10,CCOC(=O)C1=CN(c2ccc(C)cc2)C=C(C(=O)OCC)C1c1ccc(Cl)c(Cl)c1,1.19%
11,Nc1nc(NC(=O)/C=C/c2ccc(Cl)cc2)nn1-c1ccccc1,0.321%
12,CCOC(=O)c1cccc(NC(=O)/C=C/c2ccccc2)c1,5.45% (active)
13,CN(C)c1ccc(C=NCC(O)CN=Cc2ccc(N(C)C)cc2)cc1 (stereo not drawn),0.679%
14,Cc1ccc(OCC(=O)Nc2nncs2)cc1,0.547%
15,CCOC(=O)NCCCN1CCN(c2ccccc2)CC1,1.63%
16,C=C(C)Cn1c(N2CCN(CCO)CC2)nc2c1c(=O)[nH]c(=O)n2C,-0.406%
17,COc1ccc(C2=NN(C(=O)CSc3nnc(CNC(=O)c4ccc(S(=O)(=O)N(C)C)cc4)n3C)C(c3ccc(C)cc3)C2)cc1 (stereo not drawn),1.11%
18,COc1ccc(OCCCC(=O)Nc2ccccc2)cc1,-0.655%
19,NC(=O)c1c(NC(=O)c2ccccc2F)sc2c1CCCCCC2,1.12%
20,c1ccc(NCc2cccc3ccccc23)nc1,5.45% (active)
21,O=C1N[C@@H](Cc2ccc(Cl)cc2)C(=O)N2C[C@@H](NCc3nc(-c4ccc(F)cc4)cs3)C[C@@H]12,-2.22%
22,O=C(NCCN1CCOCC1)c1cncc(-c2ccccc2)c1,-0.0692%
23,O=C1NCCN(Cc2ccc(-c3ccccc3)cc2)C1CC(=O)N1CCCCC1 (stereo not drawn),12.2% (active)
24,O=S(=O)(NC1CCCCC1)c1ccc(S(=O)(=O)n2cnc3ccccc32)cc1,3.37%

row,Compound,activation
1,Cc1ccc(N2C(=O)C3C4c5ccccc5C(CO)(c5ccccc54)C3C2=O)cc1 (stereo not drawn),-0.914%
2,CCC(=O)N1CCc2cc(S(=O)(=O)CCC(=O)Nc3ccc(C(=O)OC)cc3)ccc21,0.246%
3,COc1cc(NC(=O)NCCN2CCN(c3ccccc3)CC2)cc(OC)c1,0.531%
4,COc1cccc(C2SCC(=O)N2c2cccc(C)c2)c1OC (stereo not drawn),5.36% (active)
5,O=C1CC(Cc2ccccc2)C(=O)N1c1ccc(Cl)cc1 (stereo not drawn),0.299%
6,Cc1cccc(C)c1-n1c(N)c(C(=O)NCc2ccccc2)sc1=S,-0.178%
7,COCCOC(=O)C1=C(C)Nc2ccccc2S1,1.48%
8,C(=N\N1CCN(c2ccccn2)CC1)/C1=C(N2CCOCC2)C(=C/c2ccccc2)/CC1,6.77% (active)
9,COc1cc(C=O)ccc1OCc1ccc(Br)cc1,-0.687%
10,COc1ccccc1C1C(C(N)=O)=C(C)Nc2nc(CCCO)nn21 (stereo not drawn),7.86% (active)
11,Cc1ccccc1NC(=O)Nn1cnnc1,-0.0585%
12,COCCNC(=S)N1CCN(c2ncccn2)CC1,-1.93%
13,CC1CCCN(CC(O)COc2ccc3c(c2)OCO3)C1 (stereo not drawn),-0.477%
14,NC(=O)C1CCN(C(=O)c2ccc(C(F)(F)F)cc2)CC1,-0.735%
15,CCc1cc2c(=O)c(-c3ccc4c(c3)OCCCO4)coc2cc1OC(=O)N1CCOCC1,8.05% (active)
16,CCN(CC)c1ccc(CN2C[C@@H](NCc3ccc4ccccc4c3)C[C@H]2C(=O)NC)cc1,0.619%
17,COc1cc(C2Nc3cc(C)c(C)cc3NC3=C2C(=O)CC(C)(C)C3)cc(OC)c1OC (stereo not drawn),0.742%
18,Cc1ccc(NC(=O)c2c[nH]c(=O)[nH]c2=O)cc1S(=O)(=O)N1CCCCC1,-0.749%
19,CCC(CC)C(=O)Nc1ccc(S(=O)(=O)Nc2ncccn2)cc1,-0.125%
20,COc1cc(-c2cncc(-c3cccc(C(=O)NCCN(C)C)c3)n2)cc(OC)c1OC,-0.823%
21,COC(=O)C1=CN(Cc2ccc(Cl)cc2)C=C(C(=O)OC)C1c1cc(OC)c(O)c(OC)c1,8.56% (active)
22,O=C(/C=C/c1ccccc1Cl)Nc1ccc(I)cc1,1.42%
23,CCOC(=O)c1[nH]c2ccc(OC)cc2c1NC(=O)CN(C)C,6.75% (active)
24,Cc1[nH][nH]c(=O)c1C(c1ccc(-c2ccc(Cl)cc2)o1)c1c(C)[nH][nH]c1=O,0.733%

row,Compound,activation
1,Cc1ccc(-n2[nH]c(C)c(C=Nc3ccc(N=Cc4c(C)[nH]n(-c5ccc(C)c(C)c5)c4=O)cc3)c2=O)cc1C,1.34%
2,CC1=C(C(=O)Nc2cccc(F)c2)C(c2ccccn2)C2=C(CCCC2=O)N1 (stereo not drawn),4.99% (active)
3,CN(Cc1ccno1)C(=O)CC1C(=O)NCCN1Cc1ccoc1 (stereo not drawn),1.36%
4,COc1ccc(C(=O)Nc2c(C)n(C)n(-c3ccccc3)c2=O)c(OC)c1OC,0.96%
5,CCOC(=O)c1cnc2c(C)cc(Cl)cc2c1Nc1cccc([N+](=O)[O-])c1,-1.43%
6,CN(C)C(=O)c1cc(-c2cn[nH]c2)ccc1NC(=O)OCc1ccccc1,0.0349%
7,CC1CCN(CC(=O)Nc2ccccc2Cl)CC1,20.2% (active)
8,CCc1cc2c(=O)c(-c3ccc4c(c3)OCO4)c(C)oc2cc1OC1OC(CO)C(O)C(O)C1O (stereo not drawn),0.749%
9,C/C(CC(=O)Nc1cccc(F)c1)=N\NC(=O)c1cccc(C)c1,0.312%
10,Cc1ccc(-c2noc(CNC(=O)c3cccc4ccccc34)n2)cc1,1.49%
11,CCSc1c(O)cnn(-c2ccccc2)c1=O,0.94%
12,CCCCc1ccc2c(N)c(C(=O)Nc3ccc(C(=O)O)cc3)sc2n1,-1.27%
13,COc1ccc(-c2noc(Nc3ccc(F)cc3)n2)cc1OC,-0.36%
14,CN1C(=O)c2ccc(N3C(=O)c4cccc([N+](=O)[O-])c4C3=O)cc2C1=O,5.16% (active)
15,COc1cccc(/C=N/NC(=O)CC23CC4CC(CC(C4)C2)C3)c1O,0.719%
16,Cc1cc(Nc2ccc(F)cc2)n2cnnc2n1,9.65% (active)
17,O=C(NC1CC1)c1ccc(-c2cccc(C(=O)NCc3ccccc3)n2)cc1,-1.55%
18,Brc1cnc(NC2CCCCC2)nc1,7.99% (active)
19,CCCCOC(=O)c1ccc(NC(=O)C2C3C=CC(O3)C2C(=O)O)cc1 (stereo not drawn),-1.25%
20,O=C(Nc1ccccc1)/C(=C\c1ccco1)NC(=O)c1cccc(Cl)c1,0.512%
21,Cc1cc2c(c(=O)o1)C(c1cccc(OCc3c(F)cccc3Cl)c1)C(C#N)=C(N)O2 (stereo not drawn),1.06%
